Results as given in PubChem BioAssay AID1159580 (chemical genetic matrix, 2015).
Among all 5,500 compounds or so, about 2,000 (36%) were called active. Inconclusive results (about 18%) are left out. No stated cut-off is given here; in the data, active means normalized growth mostly below about 0.91 (no sharp cut-off); inconclusive means no clear call, values can overlap the other calls; inactive means mostly above about 0.92. The list shows a part of the results.

Test: chemical genetic growth profiling, strain panel (AID 1159580);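 further: tested at 20 µM; growth read once vehicle control cultures reached saturation at 30 °C; 1 = growth at the plate median or of vehicle wells; lower values mean less growth of the strain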
Conditions: S. cerevisiae deletion strains, growth OD

Measured: normalized growth

CN(C)CC[C@@H](c1ccc(Cl)cc1)c1ccccn1
inactive: locus YAL040C, strain CLN3, hits give low values 1 | locus YDR363W, strain ESC2, hits give low values 1 | locus YER002W, strain NOP16, hits give low values 0.998 | locus YGR078C, strain PAC10, hits give low values 1.01 | locus YNL175C, strain NOP13, hits give low values 1.01 | locus YNL197C, strain WHI3, hits give low values 1 | locus YNL224C, strain SQS1, hits give low values 0.999 | locus YOR083W, strain WHI5 (second series), hits give low values 1.01 | locus YPL055C, strain LGE1, hits give low values 1.01
